High-throughput results from PubChem BioAssay.
A1 inh: inhibitors of the anti-apoptotic protein A1, read as caspase activation; MEF A1-2A-BIM cells, Caspase-Glo 3/7 luminescence, 3 h; percent of clofoctol response, vehicle zero; caspase activation, % (test concentration not listed); hit rate 0.066% among 330,000; AID 2462;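 active = over half of replicate activation scores above 10%, or exactly half above 10 with the replicate mean above 10; inconclusive = replicate mean below 10 yet half the replicates above 10; inactive = over half of replicates below 10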
MIN6 prolif-1: MIN6 beta-cell proliferation induction | MIN6 cells proliferation, ATPlite luminescence, 48 h; cells starved in 0.2% serum; 100% = growth in 10% serum | proliferation, % at 10 µM | hit rate 0.29% among 330,000 | AID 2380;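 active = compounds whose signal lies at least 3.5 SD above the mean of all wells on their plate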;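 also: 0% = DMSO-treated cells in low-serum medium and 100% = 10% serum control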
APOBEC3G inh: inhibitors of human APOBEC3G DNA deaminase | recombinant A3G, ssDNA deamination FAM/TAMRA fluorescence | Q9HC16 | inhibition, % at 20 µM | hit rate 0.28% among 330,000 | AID 493012;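 active = inhibition of at least 40% at 20 µM, with no more than 30% in the related APOBEC3A deaminase screen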;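 also: plate controls were DMSO wells with A3G for no effect and wells lacking A3G enzyme for full effect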
Target sequence (Q9HC16 whole entry, looked up): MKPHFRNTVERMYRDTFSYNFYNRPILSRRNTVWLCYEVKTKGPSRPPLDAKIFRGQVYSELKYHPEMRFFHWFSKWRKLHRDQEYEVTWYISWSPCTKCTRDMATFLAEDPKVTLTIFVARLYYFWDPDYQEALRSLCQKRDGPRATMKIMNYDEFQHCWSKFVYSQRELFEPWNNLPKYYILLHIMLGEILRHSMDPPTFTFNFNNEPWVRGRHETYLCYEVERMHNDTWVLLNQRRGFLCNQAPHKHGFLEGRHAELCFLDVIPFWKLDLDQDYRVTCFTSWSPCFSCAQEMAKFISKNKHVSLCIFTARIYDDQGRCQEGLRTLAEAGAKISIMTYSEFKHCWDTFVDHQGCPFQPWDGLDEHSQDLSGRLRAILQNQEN
APOBEC3A inh: blocks human APOBEC3A ssDNA deamination; P31941; recombinant A3A, FAM/TAMRA ssDNA deamination fluorescence; inhibition, % at 20 µM; hit rate 0.41% among 330,000; AID 493011;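 active = at least 40% inhibition at 20 µM here, with at most 30% in a related deaminase screen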;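 also: plate controls were A3A with DMSO for no effect and wells lacking A3A enzyme for full effect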
Target sequence (P31941 whole entry, looked up): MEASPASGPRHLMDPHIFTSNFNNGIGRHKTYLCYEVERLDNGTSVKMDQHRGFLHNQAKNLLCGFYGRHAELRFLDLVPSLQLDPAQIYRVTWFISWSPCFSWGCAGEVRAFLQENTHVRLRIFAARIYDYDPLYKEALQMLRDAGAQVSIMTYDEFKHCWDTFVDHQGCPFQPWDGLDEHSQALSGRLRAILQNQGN
MIN6 prolif-2: confirmation of inducers of beta-cell replication in MIN6 cells. shares compounds with MIN6 prolif-1. MIN6 beta-cell proliferation, ATPlite luminescence, 48 h; cells kept in 0.2% serum; scaled between 0.2% and 10% serum. proliferation increase, % at 50 µM. 920 tested, under 10 active. AID 463095;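 active = proliferation increase above 40% at any of the four tested concentrations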
Starred values were filed as active, the others as inactive. This is a sample that favours compounds with a hit; in the whole collection about 1.1% have one here.

CCOC(=O)[C@H]1[C@H]2COc3ccc(Cl)cc3[C@@H]2N2C(=O)CN(CC3CCCO3)C(=O)[C@@]12C (stereo partly drawn) was read as A1 inh -0.2, MIN6 prolif-1 0.4, APOBEC3G inh -5.7 and APOBEC3A inh -3.3.
`S=c1[nH]nc(CN2CCCC2)n1Cc1ccccc1` gave A1 inh 1.3, MIN6 prolif-1 -2.6, APOBEC3G inh -5.2 and APOBEC3A inh -6.7.
`Cc1c(N=C2NC(=O)/C(=C/c3ccc(O)cc3)S2)c(=O)n(-c2ccccc2)n1C` gave A1 inh -0.1, MIN6 prolif-1 4.4*, APOBEC3G inh -7.8, APOBEC3A inh -7.2 and MIN6 prolif-2 -2.2.
CC(=O)N1C(=O)N(C)C2C1N(C)C(=O)N2C(C)=O (stereo not drawn) was read as A1 inh -0.1, MIN6 prolif-1 1.4, APOBEC3G inh -6.7 and APOBEC3A inh -4.8.
For COc1ccc(CCC(C)N(C)Cc2ccccc2)cc1 (stereo not drawn) the results were A1 inh 0.8, MIN6 prolif-1 6.6*, APOBEC3G inh 0.0, APOBEC3A inh -4.6 and MIN6 prolif-2 -3.9.
Screening O=C(Cn1cnc2ccccc21)Nc1cccc([N+](=O)[O-])c1 returned A1 inh -0.1, MIN6 prolif-1 8.2*, APOBEC3G inh -9.9, APOBEC3A inh -0.3 and MIN6 prolif-2 -3.0.
`COCc1cc(C(C)=O)ccc1OCC(=O)Nc1ccc(NC(C)=O)cc1` gave A1 inh 0.4, MIN6 prolif-1 -0.4, APOBEC3G inh -1.1 and APOBEC3A inh 5.8.
Screening CC(C)COP(=O)(CNC(=O)CN1C(=O)c2ccccc2S1(=O)=O)OCC(C)C returned A1 inh 0.3, MIN6 prolif-1 0.0, APOBEC3G inh -0.7 and APOBEC3A inh 2.5.
NC(=O)c1ccsc1NC(=O)COC(=O)Cc1ccccc1Cl was read as A1 inh -0.2, MIN6 prolif-1 -3.1, APOBEC3G inh -8.7 and APOBEC3A inh -4.9.
Screening CC(C)Cn1c(Cc2ccccc2)n[nH]c1=S returned A1 inh 2.6, MIN6 prolif-1 -2.0, APOBEC3G inh 29.1 and APOBEC3A inh -3.8.
For Cc1ccc(C(C(=O)NC2CCCCC2)N(CC2CCCO2)C(=O)CNC(=O)c2ccco2)cc1 (stereo not drawn) the results were A1 inh 0.3, MIN6 prolif-1 5.5*, APOBEC3G inh -2.1, APOBEC3A inh 1.0 and MIN6 prolif-2 -0.9.
`CCOc1cccc2sc(N(CCCN(C)C)C(=O)c3ccc(S(=O)(=O)N4CCc5ccccc5C4)cc3)nc12` gave A1 inh -0.2, MIN6 prolif-1 -7.2, APOBEC3G inh -0.3 and APOBEC3A inh -1.9.
Cn1c(=O)[nH]c(=O)c2c1nc1n2CCN1Cc1ccccc1 was read as A1 inh inconclusive, MIN6 prolif-1 0.7, APOBEC3G inh -4.0 and APOBEC3A inh 0.5.
For CCc1nc2ccccc2c(C(=O)Nc2cc(C)ccc2C)c1C the results were A1 inh 1.2, MIN6 prolif-1 5.8*, APOBEC3G inh -1.9, APOBEC3A inh 0.7 and MIN6 prolif-2 -1.5.
`CCOC(=O)c1c(NC(=O)Cc2cccs2)sc(C(=O)NC2CCCC2)c1C` gave A1 inh -1.1, MIN6 prolif-1 -2.6, APOBEC3G inh -5.0 and APOBEC3A inh -3.3.
CCN1C(=O)N(CC)C2C1N(C(C)=O)C(=O)N2C(C)=O (stereo not drawn) was read as A1 inh 1.2, MIN6 prolif-1 8.2*, APOBEC3G inh -5.5, APOBEC3A inh 0.8 and MIN6 prolif-2 -1.1.
N#Cc1c(N)nc2c(c1-c1ccc3c(c1)OCO3)CCCCCC2 was read as A1 inh 1.0, MIN6 prolif-1 -2.2, APOBEC3G inh -3.2 and APOBEC3A inh -1.8.
Screening O=C(O)C(Cc1ccccc1)N1C(=O)c2ccccc2C1=O (stereo not drawn) returned A1 inh 0.0, MIN6 prolif-1 0.8, APOBEC3G inh -0.6 and APOBEC3A inh 2.0.
O=C(c1ccsc1)N1CCCC(Nc2cccc(F)c2)C1 (stereo not drawn) was read as A1 inh 1.4, MIN6 prolif-1 11.6*, APOBEC3G inh 1.8, APOBEC3A inh -0.1 and MIN6 prolif-2 -1.5.
COc1cc2[nH]c(=O)n(CCCCCC(=O)NC3CCCC3)c(=O)c2cc1OC was read as A1 inh 1.0, MIN6 prolif-1 5.7*, APOBEC3G inh -3.2, APOBEC3A inh 0.2 and MIN6 prolif-2 -2.2.
CC(=O)Nc1ccc(CN2CCCCCC2)cc1 was read as A1 inh inconclusive, MIN6 prolif-1 5.5*, APOBEC3G inh -8.3, APOBEC3A inh -4.0 and MIN6 prolif-2 2.3.
CCOc1ccccc1/C=C/c1onc(C)c1S(=O)(=O)N1CCC(C(=O)N(CC)CC)CC1 was read as A1 inh 0.4, MIN6 prolif-1 4.8*, APOBEC3G inh -1.9, APOBEC3A inh -3.8 and MIN6 prolif-2 -5.8.
Screening CC1Cc2nc(SCC(=O)OCc3ccccc3)n(C)c(=O)c2S1 (stereo not drawn) returned A1 inh 0.5, MIN6 prolif-1 15.4*, APOBEC3G inh 2.4, APOBEC3A inh -1.4 and MIN6 prolif-2 -2.6.
COc1ccc(C(=O)NNC(=O)CSc2nnc(C3CC3)n2C)cc1 was read as A1 inh -0.4, MIN6 prolif-1 -2.2, APOBEC3G inh -9.6 and APOBEC3A inh -2.6.
For CC(C)CC(c1nnnn1C(C)C)N1CCN(c2ccccc2)CC1 (stereo not drawn) the results were A1 inh 0.0, MIN6 prolif-1 7.3*, APOBEC3G inh -2.5, APOBEC3A inh -0.7 and MIN6 prolif-2 -1.7.
For COc1ccc(CCNC(=O)CCN2C(=O)c3cccc4cccc(c34)C2=O)cc1OC the results were A1 inh 0.3, MIN6 prolif-1 7.9*, APOBEC3G inh -4.1, APOBEC3A inh -1.9 and MIN6 prolif-2 0.4.
Screening O=C(Cn1cc2c(n1)CCCCC2)NCc1ccccn1 returned A1 inh -0.7, MIN6 prolif-1 11.6*, APOBEC3G inh -9.7, APOBEC3A inh -1.5 and MIN6 prolif-2 -2.9.
Screening O=C(O)CCc1ccc(-c2ccc(Cl)cc2)n1CCC(=O)O returned A1 inh -0.1, MIN6 prolif-1 -1.7, APOBEC3G inh -4.3 and APOBEC3A inh -2.8.
CCn1c(SCC(=O)N=Nc2c(O)[nH]c3ccccc23)nnc1-c1ccc(C(C)(C)C)cc1 was read as A1 inh -0.1, MIN6 prolif-1 -0.4, APOBEC3G inh -4.6 and APOBEC3A inh -1.0.
For Cc1ccc(C)c(N(C(=O)c2ccco2)C(C(=O)NC2CCCC2)c2ccco2)c1 (stereo not drawn) the results were A1 inh -0.1, MIN6 prolif-1 5.7*, APOBEC3G inh -5.8, APOBEC3A inh 1.4 and MIN6 prolif-2 -5.8.
COCCn1c(SCC(=O)c2ccccc2)nc2ccccc2c1=O was read as A1 inh 0.3, MIN6 prolif-1 7.8*, APOBEC3G inh -7.6, APOBEC3A inh -1.7 and MIN6 prolif-2 -6.3.
